Compounds without any hit were thinned out: in the full panel of roughly 83,000, 20% have a hit.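 Single-concentration screen, 48 h exposure, 96-well plates. Endpoint: percent growth. Below 10 = active.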 Values without a mark were called inactive. Activity calls are given as the source filed them.
Columns and labels:
Assay in all cases: NCI-60 one-dose screen, 48 h (100 = growth as untreated, 0 = no growth, -100 = all killed)
NCI-H23 lung = conditions: 10 µM unless noted
NCI-H322M lung = conditions: 10 µM unless noted
HOP-62 NSCLC = conditions: 10 µM unless noted
NCI-H460 lung = conditions: 10 µM unless noted
HOP-92 NSCLC = conditions: 10 µM
NCI-H522 lung = conditions: 10 µM unless noted
786-0 renal = conditions: 10 µM unless noted
COLO 205 colon = conditions: 10 µM unless noted
DU-145 prostate = conditions: 10 µM unless noted
K-562 leukemia = conditions: 10 µM unless noted
MALME-3M melanoma = conditions: 10 µM unless noted
MDA-MB-231 breast = conditions: 10 µM unless noted
RXF 393 renal = conditions: 10 µM unless noted
SF-268 CNS = conditions: 10 µM unless noted
SF-295 CNS = conditions: 10 µM unless noted
SF-539 CNS = conditions: 10 µM unless noted
UACC-257 melanoma = conditions: 10 µM unless noted
A549/ATCC NSCLC = conditions: 10 µM unless noted
NCI-H226 lung = conditions: 10 µM unless noted
M14 melanoma = conditions: 10 µM unless noted

SMILES	growth (NCI-H23 lung)	growth (NCI-H322M lung)	growth (HOP-62 NSCLC)	growth (NCI-H460 lung)	growth (HOP-92 NSCLC)	growth (NCI-H522 lung)	growth (786-0 renal)	growth (COLO 205 colon)	growth (DU-145 prostate)	growth (K-562 leukemia)	growth (MALME-3M melanoma)	growth (MDA-MB-231 breast)	growth (RXF 393 renal)	growth (SF-268 CNS)	growth (SF-295 CNS)	growth (SF-539 CNS)	growth (UACC-257 melanoma)	growth (A549/ATCC NSCLC)	growth (NCI-H226 lung) [%]	growth (M14 melanoma)
NS(=O)(=O)c1ccc(-n2cc(CN3CCCCC3)nn2)cc1	107%	107%	106%	105%	96.6%	95.8%	109%	119%	108%	94.9%	105%	105%	106%	102%	102%	102%	101%			
O=C(NCCN1CCCC1)c1ccc(-c2nc3ccc4[nH]ncc4c3c3c2CCCC3)cc1	-14.8% (active)	3.73% (active)	15.8%	-5.93% (active)	-15.4% (active)	-29.2% (active)	6.43% (active)	-14.8% (active)	6.08% (active)	0.479% (active)	-2.3% (active)	-2.53% (active)		-11.3% (active)	3.28% (active)	-63.2% (active)	23.8%			
COc1c(N2CC3CCCNC3C2)c(F)cc2c(=O)c(C(=O)N/N=C/c3ccc(Br)cc3)cn(C3CC3)c12 (stereo not given)	88.3%	89%	88.4%	86%	57.9%	77.6%	85.3%	100%	85.5%	-18.5% (active)	82.8%	56.1%		82.4%	101%	72.7%	100%	83.1%		
COc1c(N2CC3CCCNC3C2)c(F)cc2c(=O)c(C(=O)N/N=C/c3ccc(N(C)C)cc3)cn(C3CC3)c12 (stereo not given)	69.1%	93.6%	91.9%	78.3%	69.5%	73%	37.7%	104%	73.6%	-10% (active)	92.9%	69.1%		85.5%	95%	-8.68% (active)	106%	88.7%		
CC1(C)CC[C@]2(C(=O)O)CC[C@]3(C)C(=CC[C@@H]4[C@@]5(C)CC/C(=N\OCCC#N)C(C)(C)[C@@H]5CC[C@]43C)[C@@H]2C1	98%	111%	79.2%	93.7%			80.8%	111%	91.8%	109%	117%	93%	66.6%	84.6%	102%	99.2%	108%	93.7%	98	98.2%
Nc1ncc(-c2ccc(NS(=O)(=O)c3ccc(Cl)c(Cl)c3)cc2)[nH]1	95.9%	97%	113%	93.6%		92.7%	93.8%	109%	103%	89.7%	85.3%	91.2%	95.4%	75.1%	90.8%	88.1%	87.7%	92.5%		95.5%
Cc1cc(S(=O)(=O)N(C)C)cc(NCC(=O)NC(=O)NCC(C)C)c1C	94.5%	100%	78.6%	109%			91.1%	109%	85.1%	97.1%	106%	85.6%	64.8%	81.5%	100%	97.1%	103%	88%	90.7	100%
Cc1[nH]c(C(=O)Nc2ccccc2OCc2cccc(C(=O)N3CCC[C@@H](N)C3)c2)c(Cl)c1Cl	-80.6% (active)	-94.3% (active)	-60.4% (active)	-73.7% (active)		-66.5% (active)	-72.6% (active)	-64% (active)	-89.3% (active)	-49.6% (active)	-79.1% (active)	-75.8% (active)	-87.6% (active)	-66.9% (active)	-91.7% (active)	-89.2% (active)	-72.4% (active)	-77% (active)		-85.7% (active)
O=S(=O)(NCCCNc1nccc(-c2[nH]c(-c3ccccc3)nc2-c2ccc(Cl)c(O)c2)n1)c1ccc(Br)cc1	46.1%	58.4%	46.7%	22.3%	46%	26.6%	53.4%	81.3%	47.7%	18.9%	2.55% (active)	43.4%	-6.2% (active)	37.9%	2.98% (active)	46.7%	16.7%	30.2%		
COc1cc(OC)c(/C=C/S(=O)(=O)Cc2ccc(OC)c(NC(=O)CCC(=O)NO)c2)c(OC)c1	16.6%	47.8%	25.3%	6.85% (active)	63.5%	-6.54% (active)	28.5%	-53.6% (active)	14.4%	12.6%	64.1%	26%	6.03% (active)	30.4%	8.21% (active)	-4.79% (active)	59.5%			
Nc1nc(-c2cccc([N+](=O)[O-])c2)c(N=Nc2ccccc2)s1	70.2%	76.2%	80.6%	56.6%		48.6%	59.7%	63.1%	69.5%	32.8%	103%	62%	-16.3% (active)	66.4%	63%	71.6%	93.4%	60%		57.7%
COc1ccc(CCN2C(=O)CSC2=S)cc1	103%	99.4%	104%	103%		69.3%	87.3%	117%	41%	51.4%	98%	79.6%	89.7%	100%	97.6%	84.7%	98.9%	102%		101%
COc1cc(Cn2cc3c(c2)-c2onc(CN4CCOCC4)c2CC3)cc(OC)c1OC	94.6%	100%	95.6%	111%	89.7%	86%	100%	114%	113%	72.5%	91.8%	82.6%		99.7%	93%	99.2%	101%	101%		
CC1(C)[C@@H](O)CC[C@]2(C)[C@H]3CC[C@@H]4[C@H]5[C@H](C(=O)/C=C\c6ccncc6)CC[C@]5(O)CC[C@@]4(C)[C@]3(C)CC[C@@H]12	49.2%	93.4%	89.9%	62.9%			35.3%	91%	38%	9.43% (active)	94.3%	-8.43% (active)	-13.7% (active)	50.2%	93.3%	37.9%	72.8%	71.5%	27.8	67.4%
O=S(=O)(NCCCNc1nccc(-n2cnc3ccccc32)n1)c1ccc(C(F)(F)F)cc1	91.3%	103%	87.1%	89.8%	80.2%	70%	91.2%	96.4%	94.5%	67.6%	98.4%	83.1%	105%	86.8%	81.2%	87.9%	97.8%	86.3%		
COc1ccc2[nH]cc(/C=N/Nc3nc4ccccc4s3)c2c1	67.6%	79.2%	62.9%	32.1%		28.5%	52.9%	80.4%	60.3%	24.3%	98.4%	67.2%	60.8%	55.9%	58.5%	70.5%	81.9%	52.4%		52%
CC(=O)c1ccc(Nc2nc(SCC(C)C)nc(-c3ccccc3)c2C#N)cc1		94.9%	25.9%	105%	44.6%	87.3%	53.9%	119%	107%	95.4%	94.9%	73.5%	-1.29% (active)	72%	17%	63.9%	105%	101%	55.5	103%
